Screening data deposited in PubChem BioAssay by several laboratories.
Most compounds without a hit are left out; they make up all but 3.5% or so of the library.
PG9 binder = binders of HIV-1 gp120 antibody PG9, primary screen, biochemical, TR-FRET; HIV-1 gp120 / PG9 antibody interaction; TR-FRET gp120-PG9 antibody binding; inhibition, % at 6.7 µM; 360,000 compounds, 0.43% hits; AID 624416, 2012; in the data active means inhibition above about 8.5%
MBD2 DNA inh = inhibitors of MBD2 binding to methylated DNA, primary screen, biochemical, TR-FRET, DNA-binding domain, human | 370,000 compounds, 0.31% hits | AID 686964, 2013 | MBD2 binding to methylated oligonucleotide | inhibition, % at 4.4 µM | Methyl-CpG-binding domain protein 2 (Homo sapiens), Q9UBB5; in the data active means inhibition above about 13%
Target sequence (Q9UBB5 whole entry, looked up, the tested form may be a part): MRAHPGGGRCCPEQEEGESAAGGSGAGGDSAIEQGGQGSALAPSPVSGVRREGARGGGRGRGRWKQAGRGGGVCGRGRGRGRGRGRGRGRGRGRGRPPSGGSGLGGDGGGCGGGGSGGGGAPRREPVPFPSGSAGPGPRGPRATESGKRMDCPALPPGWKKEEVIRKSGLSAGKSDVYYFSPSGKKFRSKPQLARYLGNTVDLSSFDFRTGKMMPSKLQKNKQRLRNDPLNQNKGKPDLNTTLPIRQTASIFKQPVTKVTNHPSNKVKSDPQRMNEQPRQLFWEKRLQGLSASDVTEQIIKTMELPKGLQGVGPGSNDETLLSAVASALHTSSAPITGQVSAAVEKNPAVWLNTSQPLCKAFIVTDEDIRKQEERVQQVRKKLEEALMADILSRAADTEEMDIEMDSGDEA
DNMT1 block = human DNMT1 methyltransferase inhibitors, primary screen, biochemical, molecular beacon, fluorescence, HinP1I cleavage, uHTS | 360,000 compounds, 0.83% hits | AID 588458, 2011 | DNA (cytosine-5)-methyltransferase 1 (Homo sapiens), P26358 | inhibition (reported as % activation of signal), % at 10 µM; in the data active means inhibition above about 50%
rCAG RNA binder = binders of r(CAG) RNA repeats, primary screen, biochemical, fluorescence; r(CAG) RNA repeat, TO-PRO-1 dye displacement fluorescence; inhibition, % at 3 µM; 370,000 compounds, 1.3% hits; AID 651821, 2012;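 active means inhibition above the plate cutoff, the mean of all test compounds on that plate plus 3 SD, cut at about 35% in these data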;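 further: 0% = DMSO alone and 100% = 100 µM mitoxantrone as full dye displacement; higher means more dye released from RNA so lower well fluorescence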
UHRF1 MBD2 ctr = UHRF1 methylated DNA binding inhibitors, primary screen, counter-screen for MBD2 inhibitor project, biochemical, TR-FRET, human UHRF1, single concentration | UHRF1 binding to methylated oligo | inhibition, % at 4.4 µM | 370,000 compounds, 0.75% hits; in the data active means inhibition above about 21%;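 further: UHRF1 SRA domain binding a hemimethylated CpG hairpin DNA probe; 0% = median of test compound wells and 100% = reference inhibitor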
LEDGF integ inh = blockers of LEDGF/p75-dependent integrase strand transfer – biochemical, TR-FRET, high throughput, primary screen. 370,000 compounds, 0.64% hits. HIV-1 integrase (with human LEDGF/p75). TR-FRET IN-LEDGF/p75 DNA integration, Eu/Cy5. inhibition, % at 3.7 µM;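 active means inhibition above the screen-wide mean plus 3 SD, cut at about 13% in these data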;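 further: signal is the Cy5 over europium emission ratio at 671 and 618 nm; 0% = plate median of compound wells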
DNMT1 interf DR = spectral interference with molecular beacon fluorescence, dose response, artefact control for DNMT1 inhibitor project, biochemical, fluorescent molecular beacon; shares compounds with DNMT1 block; spectral interference counter-screen; IC50, µM; 200 tested, under 10 active; AID 602382, 2012; call rule not given here
DNMT1 confirm = DNMT1 methyltransferase inhibitor retest, confirmation, biochemical, molecular beacon, fluorescence, single concentration | shares compounds with DNMT1 block | inhibition, % at 10 µM | 2,300 compounds, 8% hits | DNMT1 molecular beacon HinP1I cleavage;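 active means average inhibition of at least 30% in the single-concentration confirmation test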
Beacon interf = shows spectral interference in the DNMT1 beacon assay. shares compounds with DNMT1 block. DNMT1 molecular beacon spectral interference counterscreen, fluorescence 485/520. activation (fluorescence interference), % at 10 µM. 2,300 compounds, 1% hits;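 active means activation of at least 30% at 10 µM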;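 further: DNMT1 catalytic domain with a HinP1I cleavage step and a FAM/dabcyl DNA beacon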
rCAG bind conf = small molecules binding CAG repeat RNA – biochemical, fluorescence, confirmation | shares compounds with rCAG RNA binder | r(CAG) RNA repeat, TO-PRO-1 dye displacement fluorescence | inhibition, % at 3 µM | 4,300 compounds, 70% hits | AID 652065, 2013;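 active means inhibition above a per-plate cutoff, the mean inhibition of sample wells plus 3 SD, cut at about 35% in these data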;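 further: loss of TO-PRO-1 fluorescence as compound displaces dye from 1x1 AA loop RNA; 0% = DMSO only wells and 100% = 100 µM mitoxantrone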
dCAG dye counter = displacement of TO-PRO-1 from CAG DNA duplex, counter-screen for rCAG RNA repeat binder project, biochemical, fluorescence, TO-PRO-1 dye, d(CAG) DNA oligo; shares compounds with rCAG RNA binder; d(CAG) DNA oligo TO-PRO-1 dye displacement; inhibition, % at 3 µM; 4,300 compounds, 94% hits; AID 652068, 2013;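 active means inhibition above its plate's cutoff, the mean test-well inhibition plus 3 SD, cut at about 4.8% in these data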;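 further: 0% = DNA dye mix with DMSO and 100% = 100 µM mitoxantrone; hits displace the dye from DNA and so lower well fluorescence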
UHRF1 ctr MBD2 = UHRF1 methylated DNA binding inhibitors, counter-screen for MBD2 inhibitor project, biochemical, TR-FRET, human UHRF1 | inhibition, % at 4.4 µM | shares compounds with MBD2 DNA inh | UHRF1 binding to methylated oligonucleotide | 1,000 compounds, 25% hits; in the data active means inhibition above about 21%;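 further: UHRF1 SRA domain binding a labeled hemimethylated CpG hairpin DNA; 0% = vehicle only and 100% = reference inhibitor with vehicle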
MBD2 confirm = inhibitors of MBD2 binding to methylated DNA, confirmation, biochemical, TR-FRET, DNA-binding domain, human. shares compounds with MBD2 DNA inh. TR-FRET MBD2-DBD binding to methylated oligonucleotide. inhibition, % at 4.4 µM. 1,000 compounds, 26% hits. AID 720531, 2013
IN multimer up = HIV-1 IN multimer formation enhancers, counter-screen for LEDGF/p75 integration inhibitor project, biochemical, TR-FRET; activation, % at 7.7 µM; TR-FRET HIV-1 integrase multimerization; AID 1053131, 2014; shares compounds with LEDGF integ inh; 2,000 compounds, 17% hits; in the data active means activation above about 8.9%
TRFRET interf = TR-FRET optical interference artefacts, confirmation, artefact control for LEDGF/p75-dependent integration inhibitor project, biochemical, HIV-1 IN multimerization; inhibition, % at 7.7 µM; 2,000 tested, under 10 active; shares compounds with LEDGF integ inh; AID 1053135, 2014; TR-FRET optical interference counterscreen;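 active means inhibition above the mean over all tested compounds plus 3 SD, which no compound reached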;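 further: 0% = integrase with antibodies and DMSO and 100% = antibodies without integrase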
IN-LEDGF confirm = inhibitors of HIV-1 IN-LEDGF/p75 DNA integration, confirmation, biochemical, TR-FRET; shares compounds with LEDGF integ inh; TR-FRET LEDGF/p75-dependent HIV-1 integration; inhibition, % at 3.7 µM; 2,000 compounds, 36% hits
An asterisk follows results filed as active; nt = not tested or not shown; ! = a repeat was not active. Unless noted, no stated cut-off is given here; in the data, active means inhibition above about 14%; inactive means the rest.

SMILES	PG9 binder	MBD2 DNA inh	DNMT1 block	rCAG RNA binder	UHRF1 MBD2 ctr	LEDGF integ inh	DNMT1 confirm	Beacon interf	IN multimer up	TRFRET interf	IN-LEDGF confirm	others
CCN(c1ccc(OC)cc1)S(=O)(=O)N1CCCC(C(=O)NCc2ccc(OC(C)C)cc2)C1 (stereo unspecified)	-1.0	-0.2	-34.5	-0.4	-2.1	-4.0	nt	nt	nt	nt	nt
Cc1ccc(C)n1-c1sc2c(c1C(=O)O)CCCC2	-1.8	12.2	97.1*	35.5*	45.7*	25.3*	11.3	-2.4	0.7	-3.4	25.4*
CC(C)C[C@@H]1COc2cc(Br)ccc2S(=O)(=O)N1Cc1cn(Cc2ccc(Br)cc2)nn1	nt	-3.6	nt	0.7	2.3	5.0	nt	nt	nt	nt	nt
Cc1ccnc(NC(=O)CCN2C(=O)c3ccccc3S2(=O)=O)n1	1.7	8.9	1.1	-3.1	2.9	-1.9	nt	nt	nt	nt	nt
CC(C)c1nc(SCC(=O)NC2CCCCC2)c2ccccc2n1	1.5	4.0	-2.0	0.5	1.8	-2.1	nt	nt	nt	nt	nt
Cc1ccc([N+](=O)[O-])cc1S(=O)(=O)Nc1ccc(O)c(Sc2ncn[nH]2)c1	-1.0	1.8	7.8	13.5	15.8	2.5	nt	nt	nt	nt	nt
O=C(NCCCO)c1ccc2nc(-c3ccco3)c(-c3ccco3)nc2c1	-1.3	-4.9	49.3	22.4	17.3	53.3*	2.5	0.8	50.1*	-177.6	70.2*
NC(=O)CSc1nc2scc(-c3ccco3)c2c(=O)n1-c1ccccc1	-1.7	0.7	50.2*	12.0	3.0	17.5*	2.6	1.4	-0.6	2.9	4.6
COc1cccc(C(O)c2nc(-c3cncnc3)cs2)c1 (stereo unspecified)	1.7	2.8	-1.0	1.9	1.6	3.1	nt	nt	nt	nt	nt
COc1cc(/C=C/C=C2/CC/C(=C/C=C/c3ccc(O)c(OC)c3)C2=O)ccc1O	-2.2	31.2*	90.3*	80.3*	57.6*	92.0*	27.4	0.5	26.0*	-130.8	54.4*	DNMT1 interf DR=>99;UHRF1 ctr MBD2=16.3;MBD2 confirm=6.8
CC(C)OCCCNC(=O)COCC(=O)Nc1ccc(OCCc2ccccc2)cc1	-1.0	1.4	-0.4	-6.1	4.0	0.7	nt	nt	nt	nt	nt
COc1ccc2nc(-c3ccco3)c(-c3ccco3)nc2c1	-2.9	20.1*	97.9*	58.6*	77.5*	64.5*	4.9	1.7	5.5	-27.6	49.7*	rCAG bind conf=32.5;dCAG dye counter=12.9*;UHRF1 ctr MBD2=24.6*;MBD2 confirm=10.1
Cc1cccc(C(=O)N=c2c(C#N)cc3c(=O)n4cccc(C)c4nc3n2Cc2ccco2)c1	0.0	-9.8	50.9*!	47.2*	-0.3	17.5*	1.6	-0.1	2.3	-11.4	34.9*	rCAG bind conf=38.3*;dCAG dye counter=17.6*
Clc1ccc(-n2c(SCc3cccc4ccccc34)nnc2-c2ccccc2)cc1	nt	-1.5	nt	6.2	1.3	-0.3	nt	nt	nt	nt	nt
COc1ccc(S(=O)(=O)/N=C2/NC(=O)/C(=C/c3ccco3)S2)cc1	-1.9	21.6*	64.2*	85.0*	75.8*	38.7*	0.0	-1.1	1.2	-6.2	11.6	rCAG bind conf=41.7*;dCAG dye counter=11.1*;UHRF1 ctr MBD2=19.0;MBD2 confirm=2.9
CCN1CCN(CCNC(=O)c2cc(Cl)c(NC(=O)C3=C(C)OCCS3)cc2OC)CC1	-0.6	3.6	-5.1	-9.4	-2.0	0.8	nt	nt	nt	nt	nt
O=C1C(=Cc2ccco2)CCCC1=Cc1ccco1	-1.5	15.2*	100.1*	22.3	52.2*	61.5*	0.3	0.1	0.6	-2.3	57.9*
COCCN(C(=O)CSc1ncccn1)c1c(N)n(Cc2ccccc2)c(=O)[nH]c1=O	-0.4	-1.0	1.8	-1.2	-1.2	-0.8	nt	nt	nt	nt	nt
